Measurements reported in PubChem BioAssay (NCI).
Compounds without any hit were thinned out: in the full panel of roughly 83,000, 20% have a hit.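 Negative percent growth values reflect cell death: -40 means 40% of the cells present at the start died, and -100 means all died.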 Values without a mark were called inactive. Activity calls are given as the source filed them. Rule for the calls: active = growth percent below 10; inactive = the rest.

Assays:
Experiment in all cases: NCI-60 one-dose screen, 48 h (100 = growth as untreated, 0 = no growth, -100 = all killed)
Details in all cases: 10 µM unless noted
DU-145 prostate = tested on: DU-145 prostate
K-562 leukemia = tested on: K-562 leukemia
MALME-3M melanoma = tested on: MALME-3M melanoma
MDA-MB-231 breast = tested on: MDA-MB-231 breast
RXF 393 renal = tested on: RXF 393 renal
SF-268 CNS = tested on: SF-268 CNS
SF-295 CNS = tested on: SF-295 CNS
SF-539 CNS = tested on: SF-539 CNS
UACC-257 melanoma = tested on: UACC-257 melanoma
M14 melanoma = tested on: M14 melanoma
HCT-15 colon = tested on: HCT-15 colon
HT29 colon = tested on: HT29 colon
SNB-75 CNS = tested on: SNB-75 CNS
SNB-19 CNS = tested on: SNB-19 CNS
U251 CNS = tested on: U251 CNS
PC-3 prostate = tested on: PC-3 prostate
SK-MEL-5 melanoma = tested on: SK-MEL-5 melanoma
LOX IMVI melanoma = tested on: LOX IMVI melanoma
SK-MEL-28 melanoma = tested on: SK-MEL-28 melanoma
UACC-62 melanoma = tested on: UACC-62 melanoma

| SMILES | growth (DU-145 prostate) | growth (K-562 leukemia) | growth (MALME-3M melanoma) | growth (MDA-MB-231 breast) | growth (RXF 393 renal) | growth (SF-268 CNS) | growth (SF-295 CNS) | growth (SF-539 CNS) | growth (UACC-257 melanoma) | growth (M14 melanoma) | growth (HCT-15 colon) | growth (HT29 colon) | growth (SNB-75 CNS) | growth (SNB-19 CNS) | growth (U251 CNS) | growth (PC-3 prostate) | growth (SK-MEL-5 melanoma) | growth (LOX IMVI melanoma) | growth (SK-MEL-28 melanoma) | growth (UACC-62 melanoma) |
| --- | --- | --- | --- | --- | --- | --- | --- | --- | --- | --- | --- | --- | --- | --- | --- | --- | --- | --- | --- | --- |
| CCOc1ccc(-n2c(-c3cc(OC)c(OC)c(OC)c3)nnc2-c2ccc(OC)cc2N)cc1 | 57.6% | 70.3% | 79.7% | 82.7% | 51.9% | 86.9% | 84.8% | 77.6% | 57.2% | 68.1% | 64.9% | 52.7% | 76.3% | 75.5% | 65.6% | 63.3% | 66% | 80.3% | 80.2% | – |
| CCCC(=O)Oc1ccc(/C(=C(\C)c2ccc(Cl)cc2)c2ccc(OCCN(CC)CC)cc2)cc1 | -22.9% (active) | -19.6% (active) | -77.5% (active) | -40.9% (active) | -79.5% (active) | -9.12% (active) | -75.9% (active) | -77.9% (active) | -62.2% (active) | -71.8% (active) | -79.9% (active) | -50% (active) | -48.1% (active) | -38.1% (active) | -84.6% (active) | -15.4% (active) | -99.7% (active) | -98% (active) | -69.8% (active) | – |
| CCCCCCCCCCCCCCCCCCNCc1ccc(Cl)cc1 | -91.3% (active) | -65.7% (active) | -57.6% (active) | -72.9% (active) | -74.4% (active) | -63.5% (active) | -46.8% (active) | -88.1% (active) | 38.9% | -72.2% (active) | -87.1% (active) | -94.7% (active) | -60.9% (active) | -67.6% (active) | -84.8% (active) | -89.3% (active) | 11.8% | -74.6% (active) | 27.2% | – |
| C#CCn1c(-c2cc(OC)c(OC)cc2Br)nc(-c2ccccc2)c1-c1ccccc1 | 63.9% | 15.1% | 29.3% | 45.7% | 41.3% | 70% | 21.6% | 62.7% | 59.2% | 16.1% | 29.7% | 9% (active) | 43.1% | 55% | 45.4% | – | 12.4% | 34.9% | 69.8% | 40% |
| O=C(Nc1ccc(-n2ccc3c(NC(=O)c4ccccc4)nccc32)cc1)Nc1cccc(C(F)(F)F)c1 | 31.8% | 21.2% | 73.4% | 63.7% | 10.3% | 51.8% | 37.1% | 44.8% | 68.8% | 43.7% | 19.7% | -0.934% (active) | 74.3% | 65.8% | 32.3% | – | 53.6% | 26.6% | 60.3% | 78.6% |
| O=C(O)c1ccccc1C(=O)c1ccc(I)cc1 | 109% | 104% | 98.3% | 110% | 108% | 106% | 102% | 98.9% | 117% | 98.2% | 100% | 90% | 98.1% | 110% | 102% | – | 102% | 91% | 107% | 105% |
| CN1CCN(CC(=O)N(C)c2ccc(N=C(c3ccccc3)c3c(O)[nH]c4ccc(C#N)cc34)cc2)CC1 | 32.8% | 11% | 35.5% | 42.5% | 3.21% (active) | 32% | 18.2% | -20.2% (active) | 78.5% | 30.7% | 64.7% | 10.7% | 3.45% (active) | 61.1% | 35.8% | 36.4% | 25.8% | 13.2% | 53% | – |
| Cc1cccc(Cc2cnc(NC(=O)CCc3ccc(C)o3)s2)c1 | 18.8% | 6.63% (active) | 82.8% | 15.4% | 8.05% (active) | 38% | 10.4% | 2.41% (active) | 79.6% | 11.5% | 7.47% (active) | 0.165% (active) | 23.9% | 23.1% | 27.2% | 21.9% | -11.7% (active) | 29.9% | 61% | – |
| CC(C)(C)OC(=O)NCc1cccc(N=C=S)c1 | 55.7% | 37.3% | 29.9% | 75.4% | -15.7% (active) | 47.2% | 21% | 3.66% (active) | 39.4% | 49.3% | 38.9% | 37.6% | 40.7% | 77.1% | 58.3% | – | 49.2% | 24.4% | 23.1% | 14.2% |
| ClC1c2ccccc2CCc2ccccc21 | 120% | 109% | 90.6% | 104% | 111% | 99.3% | 106% | 95% | 88.8% | 99.2% | 88.2% | 74.1% | 81.6% | 111% | 96.6% | – | 96.7% | 93.6% | 112% | 98.5% |
| CCCC(=O)Oc1ccc(/C(=C(\C)c2ccc(OC)cc2)c2ccc(OCCN3CCCCC3)cc2)cc1 | 87.1% | 21.9% | 61.9% | 109% | 66.2% | 83.1% | 61.5% | 65.5% | 68.5% | 33.8% | 64.1% | 1.78% (active) | 73% | 91% | 63.8% | – | 68.8% | 68.5% | 63.9% | 63.6% |
| NC(CCCC(N)C(=O)c1ccccc1)C(=O)O (centres undefined) | 105% | 98.9% | 95.9% | 109% | 112% | 99.6% | 102% | 97.5% | 82.5% | 102% | 107% | 73.3% | 97.1% | 110% | 102% | 83.3% | 107% | 99.8% | 103% | – |
| Cc1ccc(-c2nc3c(N=Nc4ccc(S(N)(=O)=O)cc4)c(N)nn3c(N)c2C#N)cc1 | 34.6% | 20.3% | 48.5% | 40.1% | 27.9% | 34.5% | 49.2% | 30.7% | 72.3% | 46.4% | 82.5% | 35.8% | 49% | 58% | 31.8% | – | -52.2% (active) | 22.5% | 52.8% | 52.9% |
| Cc1ccc[n+](CC(=O)c2cccc3ccccc23)c1 | 115% | 102% | 97.3% | 130% | 105% | 103% | 97.1% | 93.2% | 112% | 98.3% | 102% | 102% | 96.2% | 107% | 106% | 101% | 99.7% | 104% | 105% | – |
| O=C(Nc1cccc([N+](=O)[O-])c1)c1ccc2ccccc2c1O | 79.3% | 45.6% | 20.5% | 82.2% | 37.5% | 71.7% | 57.1% | 55.2% | 14.5% | 49.8% | 66% | 93.9% | 97.4% | 67.6% | 49.4% | – | 19.5% | 63.3% | 93.2% | 20.4% |
| Cc1cc2c(cc1C)N(C(=O)CCl)CCN2C(=O)CCl | -97.8% (active) | 5.44% (active) | -57.3% (active) | -45.9% (active) | -47.1% (active) | -33.4% (active) | 11.8% | -85.6% (active) | -67.2% (active) | -12.1% (active) | -64% (active) | -73% (active) | -94% (active) | 39.6% | -84.3% (active) | -70.2% (active) | -97.6% (active) | -89.3% (active) | -49.5% (active) | – |
